Drawing on PubChem BioAssay (Tox21), this text covers Potency for 6 molecules.

The nature of assay [1]: Nuclear factor erythroid 2-related factor 2/antioxidant responsive element (Nrf2/ARE) small molecule agonists: qHTS cell viability counter screen in human keratinocytes (AID 1919968; active = well fitted curve in the direction sought with a large enough effect in the repeat runs; an effect the other way counts as inactive or inconclusive; also: nearly all actives have a fitted effect of over 55% in size). A digest of the protocol: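 Fluorescence read-out from CellTiter-Fluor after 1 h at 37 C. Wells held HaCaT-derived ARE-luciferase reporter cells (1,500/well) treated 23 h with DMSO-dissolved compounds. Run in the same wells as the luciferase agonist read.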
Background: qHTS replaces the single test concentration by a dilution series.

Assay [2] can be described thus: Nuclear factor erythroid 2-related factor 2/antioxidant responsive element (Nrf2/ARE) small molecule agonists: luciferase reporter gene qHTS assay in human keratinocytes (AID 1919969; also: nearly all actives have a fitted effect of over 35% in size; also: potency is read from the fitted curve at half-maximal effect). (In general: Reporter assays use an easily measured gene product as a stand-in for the process of interest.)
The target of assay [3] is Gonadotropin-releasing hormone receptor (Homo sapiens) (UniProt P30968). Briefly: Human gonadotropin-releasing hormone receptor (GnRHR) small molecule agonists, calcium flux assay in GnRHR-HEK293 cells (AID 1920063). Also: nearly all actives have a fitted effect of over 35% in size. In a few lines: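 Calcium-dye fluorescence, Ex/Em=480/540, recorded every 1 sec over 3 min after compound addition to GnRHR-HEK293 cells. Cells had been seeded 18 hours earlier and dye-loaded for 1 hour at 37 C. Fifteen concentrations, triplicates.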
In general terms: A change in cytosolic calcium serves as a functional read-out for many receptors and channels.

Assay [4] deals with KiSS-1 receptor (Homo sapiens) (UniProt Q969F8). Briefly: Human kisspeptin (KISS1R) small molecule agonists, calcium flux assay in KISS1R-HEK293 cells (AID 1920064; active = well fitted curve in the direction sought with a large enough effect in the repeat runs; an effect the other way counts as inactive or inconclusive). A digest of the protocol: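 Calcium flux read-out: kinetic fluorescence at Ex/Em=480/540, 1 s intervals over 3 min, after pin-tool compound addition to dye-loaded KISS1R-HEK293 cells. Fifteen concentrations, triplicates.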

The nature of assay [5]: G protein-coupled receptor (GPCR) small molecule agonists, calcium flux assay: HEK293 wild type cell line counter screen (AID 1920065). A digest of the protocol: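 Agonist mode; 18 h seeding at 37 C, 1 h dye load at 37 C; compounds pinned from DMSO, ATP as positive control; kinetic fluorescence 480/540 nm, 3 min, 1 s reads; 15 concentrations, triplicate.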
Assay [6] in a line: p53 small molecule agonists, cell-based qHTS assay with human liver microsomes (AID 1963577). A digest of the protocol:
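Fluorescence of the beta-lactamase reporter in p53RE-bla cells, detected with LiveBLAzer substrate (2 h, room temperature, dark), served as the read-out after 16 h compound exposure at 37 C with human liver microsomes and NADPH, each 0.5 mg/mL final.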

Assay [7] in a line: p53 small molecule agonists, cell-based qHTS assay with rat liver microsomes (AID 1963578). A digest of the protocol:
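Cells carrying a p53 response element–beta-lactamase reporter were plated and rested 5 h, then dosed with compound in DMSO plus rat liver microsomes and NADPH, each at 0.5 mg/mL final. After 16 h at 37 C, LiveBLAzer substrate was added for 2 h.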

Assay [8] is described as follows: p53 small molecule agonists, cell-based qHTS assay with human liver microsomes: qHTS cell viability counter screen (AID 1963579). Also: nearly all actives have a fitted effect of over 45% in size. A digest of the protocol:
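Cytotoxicity counter screen: p53RE-bla, 4,000 cells/well; 5 h settle, 37 C/5% CO2; cpd + HLM 0.5 mg/mL + NADPH 0.5 mg/mL (final); 16 h, 37 C; CellTiter-Glo, 30 min RT, luminescence.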

Assay [9] can be described thus: p53 small molecule agonists, cell-based qHTS assay with rat liver microsomes: qHTS cell viability counter screen (AID 1963580). Also: nearly all actives have a fitted effect of over 45% in size. In a few lines: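 Cytotoxicity counter screen: intracellular ATP measured by CellTiter-Glo luminescence in the same wells as the beta-lactamase reporter read, on HCT-116 p53RE-bla cells exposed 16 h at 37 C to compounds with rat liver microsomes and NADPH, each 0.5 mg/mL final.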

A short description of assay [10]: p53 small molecule agonists, cell-based qHTS assay: qHTS cell viability counter screen (AID 1963581). Also: nearly all actives have a fitted effect of over 45% in size. In a few lines: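 Cytotoxicity read-out: ATP-based luminescence (CellTiter-Glo, 30 min RT) measured in the same wells as the p53 reporter assay, HCT-116 p53RE-bla cells, 16 h compound exposure at 37 C.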
The nature of assay [11]: p53 small molecule agonists, cell-based qHTS assay (AID 1963582; active = well fitted activation curve with a large enough effect in the signal ratio in the repeat runs, not every such curve was filed as active; the % refers to the signal ratio). In a few lines: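 Fluorescence intensity read-out of a beta-lactamase reporter under a p53 response element. Cells were exposed to DMSO-dissolved compounds for 16 h at 37 C, then developed with FRET substrate for 2 h at RT.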
Assay [12] deals with 5-hydroxytryptamine receptor 2A (Homo sapiens) (UniProt P28223). Briefly: 5-hydroxytryptamine receptor 2A (HTR2A) small molecule antagonists, cell-based qHTS assay (AID 1963586). Also: nearly all actives have a fitted effect of over 45% in size. A digest of the protocol: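 CHO cells stably expressing human HTR2A were plated for 18 h at 37 C, then loaded with calcium dye for 1 h. Compounds were preincubated 5 min at room temperature before DOI (4 nM solution) was added. Kinetic fluorescence was read for 3 min.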

Assay [13] shares this target. Briefly: 5-hydroxytryptamine receptor 2A (HTR2A) small molecule agonists, cell-based qHTS assay (AID 1963587). Also: nearly all actives have a fitted effect of over 30% in size. In a few lines: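 CHO cells stably expressing human HTR2A, plated 18 h, loaded with calcium dye 1 h at 37 C. Agonist mode: compounds added and intracellular calcium fluorescence recorded kinetically for 2 min at 1 sec intervals.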
Assay [14] addresses Muscarinic acetylcholine receptor M1 (Homo sapiens) (UniProt P11229). Briefly: Cholinergic receptor muscarinic 1 (CHRM1) small molecule antagonists, cell-based qHTS assay (AID 1963588). Also: nearly all actives have a fitted effect of over 40% in size. A digest of the protocol:
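Compounds were tested at 15 concentrations in three independent runs. Dye-loaded CHRM1-CHO cells were exposed 5 min at room temperature before stimulation by acetylcholine added at 50nM. Intracellular calcium was read kinetically on FDSS for 3 min.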

For assay [15] the target is unchanged. Briefly: Cholinergic receptor muscarinic 1 (CHRM1) small molecule agonists, cell-based qHTS assay (AID 1963589). Also: nearly all actives have a fitted effect of over 35% in size. In a few lines:
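Calcium flux read-out: kinetic fluorescence at 1 sec intervals after pin-tool compound addition to dye-loaded CHRM1-CHO cells (human M1). Agonist mode; 15 concentrations tested in triplicate independent runs.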

Assay [16] in a line: cAMP Responsive Elements (CRE) small molecule agonists, cell-based qHTS assay (AID 1963590). A digest of the protocol: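 Beta-lactamase reporter readout: LiveBLAzer B/G FRET substrate, 2 h at room temperature, added after 3 h compound treatment of CRE-bla HEK 293T cells at 37 C/5% CO2.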
Assay [17] can be described thus: cAMP Responsive Elements (CRE) small molecule antagonists, cell-based qHTS assay (AID 1963591; active = well fitted inhibition curve with a large enough effect in the signal ratio in the repeat runs, not every such curve was filed as active; the % refers to the signal ratio). A digest of the protocol: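 HEK293T CRE-bla; 18 h preincubation; compound pin-transfer; NKH477 0.25 uM final, 3 h, 37 C; LiveBLAzer FRET substrate 2 h RT.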
Assay [18] addresses Beta-2 adrenergic receptor (Homo sapiens) (UniProt P07550). Briefly: Adrenergic beta2 receptor (ADRB2) small molecule antagonists, cell-based qHTS assay (AID 1963592). Also: series mostly up to about 92 µM; nearly all actives have a fitted effect of over 50% in size. A digest of the protocol:
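Assay format: CHO-ADRB2 cells, 18-20hr seeding at 37C/5% CO2, then compound plus 1nM isoproterenol agonist mix for 0.5hr RT. Homogeneous time-resolved fluorescence cAMP detection after 1hr, expressed as 665/615 nm ratio.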

Assay [19] addresses D(2) dopamine receptor (Homo sapiens) (UniProt P14416). Briefly: Dopamine D2 receptor (DRD2) small molecule agonists, cell-based qHTS assay (AID 1963594). Also: nearly all actives have a fitted effect of over 35% in size. A digest of the protocol: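 HEK293 cells stably expressing human DRD2, pre-treated with PDE inhibitor Ro20-1724 (0.1 mM final) and compound 10 min at room temperature, then stimulated with NKH477 (200nM […]) for 30 min. cAMP read by HTRF (665/620 nm).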

Assay [20] has the same target. Briefly: Dopamine D2 receptor (DRD2) small molecule antagonists, cell-based qHTS assay (AID 1963595; active = well fitted inhibition curve with a large enough effect in the signal ratio in the repeat runs, with a control signal flat; the % refers to the signal ratio). A digest of the protocol: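 HEK293 cells stably expressing DRD2 were preincubated with 0.1 mM Ro20-1724, then with compound for 10 min at room temperature. Cells were stimulated with 200 nM NKH477 plus 12 nM quinpirole for 30 min, and cAMP was read by HTRF.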

Inconclusive results are not listed. The source made the active and inactive calls. Unless noted, calls follow the shape of the full dose curve.

Muscarinic acetylcholine receptor M1 (Homo sapiens), sequence (P11229 whole entry, looked up): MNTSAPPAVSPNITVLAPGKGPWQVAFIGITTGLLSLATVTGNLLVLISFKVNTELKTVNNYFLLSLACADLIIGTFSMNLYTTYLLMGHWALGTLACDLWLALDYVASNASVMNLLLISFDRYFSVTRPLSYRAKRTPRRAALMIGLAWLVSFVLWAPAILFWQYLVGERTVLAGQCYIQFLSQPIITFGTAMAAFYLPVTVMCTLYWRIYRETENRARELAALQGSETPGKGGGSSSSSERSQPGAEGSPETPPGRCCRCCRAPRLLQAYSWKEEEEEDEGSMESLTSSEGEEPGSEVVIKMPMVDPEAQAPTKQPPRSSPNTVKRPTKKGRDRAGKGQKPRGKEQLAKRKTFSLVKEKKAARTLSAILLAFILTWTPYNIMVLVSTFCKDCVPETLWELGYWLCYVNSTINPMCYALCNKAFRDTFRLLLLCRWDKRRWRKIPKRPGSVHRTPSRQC
5-hydroxytryptamine receptor 2A (Homo sapiens), sequence (P28223 whole entry, looked up): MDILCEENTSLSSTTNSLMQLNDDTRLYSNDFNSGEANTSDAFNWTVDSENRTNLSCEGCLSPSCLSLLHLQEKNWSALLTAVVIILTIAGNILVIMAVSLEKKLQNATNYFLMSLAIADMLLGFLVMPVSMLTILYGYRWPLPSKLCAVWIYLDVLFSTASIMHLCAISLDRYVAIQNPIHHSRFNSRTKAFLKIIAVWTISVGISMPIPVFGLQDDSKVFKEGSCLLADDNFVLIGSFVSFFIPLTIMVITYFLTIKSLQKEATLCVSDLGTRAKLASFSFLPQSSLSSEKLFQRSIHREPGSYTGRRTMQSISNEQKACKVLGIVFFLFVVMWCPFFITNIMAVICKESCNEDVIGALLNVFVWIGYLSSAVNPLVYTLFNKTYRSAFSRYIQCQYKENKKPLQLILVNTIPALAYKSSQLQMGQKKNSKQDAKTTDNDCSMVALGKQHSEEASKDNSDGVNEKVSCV
Beta-2 adrenergic receptor (Homo sapiens), sequence (P07550 whole entry, looked up): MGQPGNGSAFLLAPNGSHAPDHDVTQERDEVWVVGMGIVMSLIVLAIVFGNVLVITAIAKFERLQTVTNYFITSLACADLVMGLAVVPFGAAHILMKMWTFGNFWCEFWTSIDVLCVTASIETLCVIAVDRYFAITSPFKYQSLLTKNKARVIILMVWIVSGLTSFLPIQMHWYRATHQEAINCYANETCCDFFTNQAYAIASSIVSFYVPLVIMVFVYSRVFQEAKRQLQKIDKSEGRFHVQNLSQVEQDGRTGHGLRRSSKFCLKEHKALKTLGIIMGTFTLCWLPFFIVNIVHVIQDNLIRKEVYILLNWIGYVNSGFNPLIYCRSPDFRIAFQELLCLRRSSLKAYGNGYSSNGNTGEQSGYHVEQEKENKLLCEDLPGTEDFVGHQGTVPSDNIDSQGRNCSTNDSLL
KiSS-1 receptor (Homo sapiens), sequence (Q969F8 whole entry, looked up): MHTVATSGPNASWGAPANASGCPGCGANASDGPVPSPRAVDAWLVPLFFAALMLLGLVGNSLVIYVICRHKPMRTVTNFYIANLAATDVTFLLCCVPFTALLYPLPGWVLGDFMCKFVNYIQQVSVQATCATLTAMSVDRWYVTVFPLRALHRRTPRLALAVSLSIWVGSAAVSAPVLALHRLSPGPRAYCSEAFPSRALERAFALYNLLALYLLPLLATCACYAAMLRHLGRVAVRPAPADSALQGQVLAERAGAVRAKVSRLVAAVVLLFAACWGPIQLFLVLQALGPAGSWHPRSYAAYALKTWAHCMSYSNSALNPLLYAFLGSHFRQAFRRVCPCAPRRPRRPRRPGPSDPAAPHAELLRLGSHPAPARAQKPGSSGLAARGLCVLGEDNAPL
D(2) dopamine receptor (Homo sapiens), sequence (P14416 whole entry, looked up): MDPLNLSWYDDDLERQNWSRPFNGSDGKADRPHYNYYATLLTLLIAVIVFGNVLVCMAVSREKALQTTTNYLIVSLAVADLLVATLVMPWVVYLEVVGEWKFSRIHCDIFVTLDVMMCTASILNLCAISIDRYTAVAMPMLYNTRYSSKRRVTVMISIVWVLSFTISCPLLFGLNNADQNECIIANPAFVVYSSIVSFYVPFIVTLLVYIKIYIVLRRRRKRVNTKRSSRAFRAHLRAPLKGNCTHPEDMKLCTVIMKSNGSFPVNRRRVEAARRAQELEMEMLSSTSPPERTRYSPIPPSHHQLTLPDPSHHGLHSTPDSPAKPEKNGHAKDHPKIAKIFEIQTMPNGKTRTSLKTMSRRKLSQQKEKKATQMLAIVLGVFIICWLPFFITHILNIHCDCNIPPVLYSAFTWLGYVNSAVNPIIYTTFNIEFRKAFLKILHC
Gonadotropin-releasing hormone receptor (Homo sapiens), sequence (P30968 whole entry, looked up): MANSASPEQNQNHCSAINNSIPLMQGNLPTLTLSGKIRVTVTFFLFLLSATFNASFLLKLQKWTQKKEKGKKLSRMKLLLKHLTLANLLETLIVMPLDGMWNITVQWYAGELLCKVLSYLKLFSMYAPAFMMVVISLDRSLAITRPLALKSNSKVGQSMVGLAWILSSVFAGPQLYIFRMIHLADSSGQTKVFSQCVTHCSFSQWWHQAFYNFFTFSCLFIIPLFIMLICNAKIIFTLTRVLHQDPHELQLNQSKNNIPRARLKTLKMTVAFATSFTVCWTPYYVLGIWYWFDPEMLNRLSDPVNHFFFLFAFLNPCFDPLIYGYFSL

On to `NC(=O)Cc1cccc2ccccc12`, for which the Potency entry in assay [1], in assay [2], in assay [3], in assay [4], in assay [5] and in assay [6] was “inactive” throughout. Besides, the Potency result in assay [7], in [8], in [9], in [10], in assay [11] and in assay [12] was “inactive” throughout. For the same molecule, the Potency result in assay [13], in assay [14], in [15], in assay [16], in [17] and in assay [18] was “inactive” each time. In addition, the Potency entry in assay [19] and in assay [20] was “inactive” throughout.

In the case of `C[N+](C)(C)CC(O)CCl` (stereo not given), the Potency result in assay [1], in assay [2], in [3], in assay [4], in [5] and in assay [6] was “inactive” each time. Further, the Potency result in assay [7], in assay [8], in assay [9], in assay [10], in assay [11] and in [12] was “inactive” throughout. In addition, the Potency entry in assay [13], in assay [14], in assay [15], in assay [16], in assay [17] and in assay [18] was “inactive” throughout. The Potency result in assay [19] and in assay [20] was “inactive” each time.

As to `CC(C)(C)c1ccc(C(=O)CCCCl)cc1`, the Potency entry in assay [1], in assay [3], in [4], in assay [5], in assay [6] and in assay [7] was “inactive” throughout. Further, the Potency entry in assay [8], in assay [9], in [10], in assay [11], in [12] and in assay [13] was “inactive” each time. Also, the Potency entry in assay [14], in assay [15], in [16], in assay [17], in assay [18] and in assay [19] was “inactive” in each case. Moreover, the Potency result in assay [20] was “inactive”. Moreover, the Potency in [2] is 23.7 µM (active).

On to `Nc1cc(S(=O)(=O)O)ccc1S(=O)(=O)O`, for which the Potency entry in assay [1], in assay [2], in assay [3], in assay [4], in assay [5] and in assay [6] was “inactive” each time. The Potency result in assay [7], in assay [8], in [9], in [10], in [11] and in assay [12] was “inactive” in each case. Besides, the Potency entry in assay [13], in assay [14], in assay [15], in assay [16], in assay [17] and in assay [18] was “inactive” each time. Further, the Potency entry in [19] and in assay [20] was “inactive” throughout.

On to `O=C(O)c1ccco1`, for which the Potency entry in assay [1], in assay [2], in [3], in [4], in [5] and in assay [6] was “inactive” in each case. Besides, the Potency result in assay [7], in assay [8], in assay [9], in assay [10], in [11] and in [12] was “inactive” each time. Moreover, the Potency entry in assay [13], in assay [14], in [15], in [16], in assay [17] and in [18] was “inactive” throughout. Besides, the Potency result in [19] and in [20] was “inactive” each time.

Take `CC(C)(O)C#CC(C)(C)O`: the Potency result in [1], in assay [2], in assay [3], in [4], in assay [5] and in [6] was “inactive” in each case. In addition, the Potency result in assay [7], in [8], in [9], in [10], in [11] and in assay [12] was “inactive” throughout. In addition, the Potency result in assay [13], in assay [14], in assay [15], in [16], in assay [17] and in assay [18] was “inactive” each time. Moreover, the Potency result in [19] and in [20] was “inactive” in each case.
